Hits are enriched below; roughly 11% of the tested compounds scored in any of these assays.
USP28 inh = inhibitors of human USP28 deubiquitinase; Ubiquitin carboxyl-terminal hydrolase 28 (Homo sapiens), Q96RU2; actives 3% (n = 47,000); AID 1645857, 2021; purified USP28, Ub-rhodamine cleavage fluorescence, 30 min; inhibition, % at 25 µM
USP17 inh = inhibitors of human USP17 deubiquitinase | purified USP17, Ub-rhodamine cleavage fluorescence, 3 h | inhibition, % at 50 µM | actives 6.5% (n = 47,000) | AID 1645855, 2021
OTUD3 block = inhibitors of human OTUD3 deubiquitinase | actives 0.7% (n = 47,000) | inhibition, % at 25 µM | purified OTUD3, Ub-rhodamine fluorescence, 2 h | OTU domain-containing protein 3 (Homo sapiens), Q5T2D3
USP30 block = inhibitors of human USP30 deubiquitinase. inhibition, % at 25 µM. purified USP30, Ub-rhodamine cleavage fluorescence. actives 5.3% (n = 47,000). AID 1645860, 2021
Target sequence (Q70CQ3 whole entry, looked up): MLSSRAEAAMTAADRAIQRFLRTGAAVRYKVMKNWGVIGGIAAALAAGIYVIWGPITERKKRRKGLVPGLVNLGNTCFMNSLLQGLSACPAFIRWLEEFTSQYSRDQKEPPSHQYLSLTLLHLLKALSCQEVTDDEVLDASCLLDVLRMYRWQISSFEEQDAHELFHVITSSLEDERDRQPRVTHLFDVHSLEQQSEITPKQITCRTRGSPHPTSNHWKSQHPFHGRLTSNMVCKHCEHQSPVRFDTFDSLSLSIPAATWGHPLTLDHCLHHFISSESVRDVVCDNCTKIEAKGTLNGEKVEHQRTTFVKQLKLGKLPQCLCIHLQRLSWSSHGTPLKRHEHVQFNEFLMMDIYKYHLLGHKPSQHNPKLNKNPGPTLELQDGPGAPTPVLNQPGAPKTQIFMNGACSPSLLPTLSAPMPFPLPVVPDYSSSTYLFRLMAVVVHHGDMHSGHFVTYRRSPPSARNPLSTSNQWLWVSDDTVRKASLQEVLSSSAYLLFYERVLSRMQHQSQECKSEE
* hit, by the source's call; . = no result given. Rule as the data show it: active = inhibition above about 30%; inactive = the rest.

SMILES	USP28 inh	USP17 inh	OTUD3 block	USP30 block
CCCCCCCc1cc(O)cc(OC(=O)c2c(CCCCCCC)cc(O)cc2O[C@H]2O[C@H](C(O)CO)[C@@H](O)[C@@H]2O)c1 (stereo partly drawn)	83*	40*	0	-33
COc1ccc(-n2c(SCC(=O)c3c[nH]c4ccccc34)nnc2-c2ccccc2)cc1OC	-6	-8	2	6
COc1ccc2nc3c(cc2c1)CN(CC1CC1)C(=O)CO3	14	5	29	40*
COc1ccc(CCNC(=O)c2ccc3c(c2)N(Cc2cc(C)ccc2C)C(=O)c2ccccc2S3(=O)=O)cc1OC	0	0	-5	-7
Cc1ncccc1Oc1nccnc1C1CCCN(CC(N)=O)C1 (stereo not drawn)	-2	1	2	8
CCCC1Cc2c(sc3nc(SCc4ccccc4Cl)nc(N)c23)CO1 (stereo not drawn)	-7	40*	-14	-2
COc1cc(C(=O)OCC(=O)N2CCC(Cc3ccccc3)CC2)c([N+](=O)[O-])cc1OC	21	-4	18	44*
Fc1ccc(C2(c3nc(-c4cccc(F)c4)no3)CCOCC2)cc1	7	4	3	18
COc1ccc(NC(=O)Cn2c(=O)n(CCC(=O)NCc3ccccc3)c(=O)c3sccc32)cc1Cl	2	47*	5	15
CCN[C@H]1C[C@@H](c2ccccc2)OC2(CCN(C3CCCC3)CC2)C1	.	-1	2	.
COc1ccc(-c2noc([C@@H]3C[C@H](NC(=O)Nc4cccc(C#N)c4)CN3C)n2)cc1	21	25	22	37*
Cc1cc(C)c(NC(=O)CN2C(=O)CSC(C)C2=O)c(C)c1 (stereo not drawn)	-12	-5	-2	-16
O=C(COC(=O)C(Cc1c[nH]c2ccccc12)NC(=O)c1ccccc1Cl)c1ccc([N+](=O)[O-])cc1 (stereo not drawn)	13	17	0	38*
O=C(NCc1ccncc1)C1CC(=O)N(Cc2ccc(F)cc2)C1 (stereo not drawn)	-3	-8	-2	4
Cc1oncc1C(=O)N1CC[C@H]2CO[C@H](CN3CCOCC3)[C@H]2C1	17	6	19	30*
COc1cccc(NC(=O)CC2Sc3ccccc3NC2=O)c1 (stereo not drawn)	17	32*	13	39*
CC1CN(Cc2ccccc2)c2nc3c(c(=O)n(CCN4CCCCC4)c(=O)n3C)n2C1 (stereo not drawn)	-4	-1	-1	0
O=C(NCc1ccc(F)cc1)C1CCCN(C(=O)c2cc(-c3ccncc3)n[nH]2)C1 (stereo not drawn)	1	1	2	-33
Cc1ccc(CNC(=O)c2nn(-c3ccccc3F)nc2CO)cc1	-6	-5	1	-58
COc1ccccc1CNC(=O)c1nc(-c2ccc3[nH]ccc3c2)no1	2	25	2	-14
Cc1nc(-c2cc(S(=O)(=O)N3CCN(C)CC3)cn2C)sc1C(=O)N1CCCC1	6	3	6	14
CC(OC(=O)c1ccc2c(c1)OCO2)C(=O)Nc1ccccc1-c1ccccc1 (stereo not drawn)	6	4	13	-1
O=C(Nc1cccc(S(=O)(=O)N2CCCC2)c1)c1ccc(OCC2CCCO2)cc1 (stereo not drawn)	36*	10	0	19
CC(C)CC(NC(=O)c1ccc(Cl)cc1Cl)c1nc2ccccc2[nH]1 (stereo not drawn)	4	69*	-3	-45
COc1ccccc1/C=C(/C(=O)N1CCN(Cc2ccc3c(c2)OCO3)CC1)c1ccccc1	14	15	14	42*
SMILES	USP28 inh	USP17 inh	OTUD3 block	USP30 block
CCC(=O)Nc1nc2cc(NC(=O)Nc3cc(C)cc(C)c3)ccc2s1	26	19	31*	48*
O=C(CN1C(=O)c2ccccc2C1=O)Nc1nc(-c2ccc(Br)cc2)cs1	32*	7	9	47*
O=C(NCCc1nc2ccccc2[nH]1)c1cc2ccccc2o1	4	-2	-5	-3
COc1cccc(Cn2nc(C(=O)O)c3ccccc3c2=O)c1	38*	-12	-3	2
O=C(NCc1ccncc1)c1nc(-c2ccc3[nH]ccc3c2)no1	5	2	1	1
Cc1cc(C)cc(-c2nc(Cn3cnc4ccccc4c3=O)no2)c1	-70	-84	-45	-405
Cc1ccc(-c2onc3ccc(C(=O)NC4CCN(Cc5ccccc5)CC4)cc23)cc1	-54	-7	-26	-95
CC(C)=CCC/C(C)=C/CC/C(C)=C/Cc1c(C)[nH]c2ccccc2c1=O	7	8	8	0
